The text below walks through data of PubChem BioAssay (EPA / NIEHS).

SMILES strings stand for the structures. Records with an inconclusive call do not appear. Activity calls are given as the source filed them. How the source made its calls: active means hit-call score of the fitted dose curve at least 0.9, where 1 is the maximum; inconclusive means response in the unintended direction; inactive means score below 0.9.

Read-out in the assay: glucuronosyltransferase (UGT1A1), UGT1A1 (gene 54658)
In words: CLD_UGT1A1_24hr: CellzDirect (CLD) Gene Expression Assay for glucuronosyltransferase (UGT1A1) at 24 hours (AID 2283696). How it is done:
CLD_24hr is a cell-based, multiplexed-readout assay that uses hepatocyte, a human liver primary cell, with measurements taken at 24 hours after chemical dosing in a 96-well plate.CLD_UGT1A1_24hr is one of 16 assay component(s) measured or calculated from the CLD_24hr assay. It is designed to make measurements of mRNA induction, a form of inducible reporter, as detected with chemiluminescence signals by Quantitative Nuclease Protection Assay (qNPA) technology.Data from the assay component CLD_UGT1A1_24hr was analyzed at the endpoint, CLD_UGT1A1_24hr, in the positive analysis fitting direction relative to DMSO as the negative control and baseline of activity. Using a type of inducible reporter, gain-of-signal activity can be used to understand changes in the reporter gene as they relate to the gene UGT1A1. Furthermore, this assay endpoint can be referred to as a primary readout. To generalize the intended target to other relatable targets, this assay endpoint is annotated to the transferase intended target family, where subfamily is glucuronosyltransferase.
Human hepatocyte cultures were treated daily for two consecutive days with fresh dosing solutions containing appropriate concentrations of the 320 ToxCast chemicals (chemical identities were blinded to CellzDirect and other ToxCast collaborators), vehicle control (0.2% DMSO), and positive control inducers as summarized in Table 1. Due to the large number of treatment groups and chemicals examined, the ToxCast chemicals were divided into two groups (spanning two independent cultures of hepatocytes from separate donor preparations (Hu778: ToxCast plates 1 and 2; Hu776: ToxCast plates 3 and 4). Each preparation of human hepatocyte cultures was treated with respective vehicle control, medium only control, set of six positive controls/reference chemicals for the five hepatic receptor pathways, and a subset of eight of the ToxCast chemicals (indoxacarb, pyrithiobac-sodium, norflurazon, cyhalofop-butyl, methomyl, thiram, acetochlor, and propiconazole). These replicate data, coupled with internal replicates designed within the blinded ToxCast chemical library, provided additional data to evaluate interindividual differences between hepatocyte preparations and their potential impact on chemical profiles.Cell morphology and integrity were evaluated using phase-contrast microscopy as an indicator of hepatocyte cell health (Tyson & Green, 1987). Cultures for each treatment group (i.e., media, vehicle [0.2% DMSO], positive control inducers [multiple concentrations], and the ToxCast chemicals [multiple concentrations]) were observed and cell morphology was assessed relative to vehicle control cultures at each harvest time point (0, 6, 24, or 48 h). […] Images were evaluated at the conclusion of the study to assess changes in cell integrity and account for the effects of chemical exposure on uncharacteristic changes in concentration-dependent gene expression profiles. The results from these determinations of apparent cytotoxicity were annotated (yes/no) alongside the corresponding qNPA data for reference.At the conclusion of each treatment period, hepatocyte cultures (96-well) were washed with 1 volume of HBSS, lysed by addition of 25 ul ArrayPlate lysis buffer (HTG, Tucson, AZ), and 70 ul/well of Denaturation Oil, denatured by incubation at 95C for 10 min, and frozen at approximately -70C until analysis by nuclease protection assay (qNPA) (Roberts et al., 2007). For qNPA analysis, cell lysates were thawed at 50C for approximately 30 min, qNPA probes were added, and samples were incubated at 95C for 10 min to begin the detection process by denaturing the target RNA, dissociating the duplexes and secondary structure hybridization. At the conclusion of the hybridization period, S1 nuclease reagent was added to each sample to digest all nonprotected nucleotides at 50C for 60-90 min. […]
Take `COc1cnc(OC)n2nc(NS(=O)(=O)c3c(OCC(F)F)cccc3C(F)(F)F)nc12`: the call was inactive.

On to `COC(=O)C(C)Oc1ccc(Oc2ccc(Cl)cc2Cl)cc1` (stereo not given), for which the compound was classed as inactive.

On to `CCCC1COC(Cn2cncn2)(c2ccc(Cl)cc2Cl)O1` (stereo not given), for which the outcome was inactive.

For the compound `CCOc1cc(Oc2ccc(C(F)(F)F)cc2Cl)ccc1[N+](=O)[O-]`, the outcome was inactive.

Regarding `CC(Oc1ccc(Cl)cc1Cl)C(=O)O` (stereo not given), the compound was called inactive.

Consider `COc1nc(NC(C)C)nc(NC(C)C)n1`, for which the compound was called inactive.

In the case of `Oc1ccccc1-c1ccccc1`, the outcome was inactive.

Consider `CC1COC(Cn2cncn2)(c2ccc(Oc3ccc(Cl)cc3)cc2Cl)O1` (stereo not given), for which the call was inactive.

As to `O=C(Nc1ccccc1)Nc1ccnc(Cl)c1`, the result was inactive.

Regarding `CCON=C(CC)C1=C(O)CC(c2c(C)cc(C)cc2C)CC1=O` (stereo not given), the compound was called inactive.

For `COC(=O)N(OC)c1ccccc1COc1ccn(-c2ccc(Cl)cc2)n1`, the compound was classed as inactive.

Consider `COC(=O)C=C(C)OP(=O)(OC)OC`, for which the compound was called inactive.

`CCCCNC(=O)OCC#CI`: the compound was called inactive.

For `COc1nc(C)nc(NC(=O)NS(=O)(=O)c2ccccc2Cl)n1`, the compound was classed as inactive.

For the compound `CCCCNC(=O)n1c(NC(=O)OC)nc2ccccc21`, the result was inactive.

`CCCCC(CC)COC(=O)c1ccccc1C(=O)OCC(CC)CCCC` (stereo not given): the compound was classed as inactive.

As for `O=C(O)COc1nc(Cl)c(Cl)cc1Cl`, the compound was called inactive.

`Fc1ccc(Oc2ccnc3cc(Cl)cc(Cl)c23)cc1`: the outcome was inactive.

`CCOC(=O)C(Cl)Cc1cc(-n2nc(C)n(C(F)F)c2=O)c(F)cc1Cl` (stereo not given): the result was inactive.

As to `CO/C=C(/C(=O)OC)c1ccccc1Oc1cc(Oc2ccccc2C#N)ncn1`, the compound was called inactive.

`CCNc1nc(Cl)nc(NCC)n1`: the call was inactive.

With `COC(=O)c1ccccc1C(=O)OC`, the compound was classed as inactive.

For the compound `C=CCC1=C(C)[C@@H](OC(=O)[C@@H]2[C@@H](C=C(C)C)C2(C)C)CC1=O`, the AC50 was 20 µM (active).

For the compound `Cc1ccc(-c2c(Cl)nc(C#N)n2S(=O)(=O)N(C)C)cc1`, the call was inactive.

With `CCOP(=S)(OCC)SCn1c(=O)oc2cc(Cl)ccc21`, the compound was classed as inactive.

`N#Cc1cc(Br)c(O)c(Br)c1`: the call was inactive.

Take `CCOC(=O)CC(SP(=S)(OC)OC)C(=O)OCC` (stereo not given): the compound was called inactive.

For `CCNc1nc(Cl)nc(NC(C)C)n1`, the AC50 is 6.52 µM (active).

In the case of `Cc1cc(Cl)ccc1OCC(=O)O`, the result was inactive.

In the case of `CCCCOC(=O)c1ccccc1C(=O)OCCCC`, the compound was called inactive.

`CC1=C(C(=O)Nc2ccccc2)SCCO1`: the result was inactive.

As to `Cc1c(F)c(F)c(COC(=O)C2C(/C=C(\Cl)C(F)(F)F)C2(C)C)c(F)c1F` (stereo not given), the call was inactive.

Take `C#CCOS(=O)OC1CCCCC1Oc1ccc(C(C)(C)C)cc1` (stereo not given): the compound was called inactive.

Regarding `COP(=S)(OC)Oc1nc(Cl)c(Cl)cc1Cl`, the outcome was inactive.

With `CC(C)C1(C)N=C(c2nc3ccccc3cc2C(=O)O)NC1=O` (stereo not given), the result was inactive.

Take `CNC(=O)ON=CC(C)(C)SC`: the result was inactive.

As to `N#Cc1nn(-c2c(Cl)cc(C(F)(F)F)cc2Cl)c(N)c1S(=O)C(F)(F)F` (stereo not given), the compound was classed as inactive.

Regarding `C=CC1(C)OC(=O)N(c2cc(Cl)cc(Cl)c2)C1=O` (stereo not given), the call was inactive.

`OC(c1ccc(Cl)cc1)(c1cncnc1)c1ccccc1Cl` (stereo not given): the outcome was inactive.

With `CS/C(C)=N/OC(=O)N(C)SN(C)C(=O)O/N=C(\C)SC`, the compound was called inactive.

As a reminder, the AC50 is the midpoint of the concentration-response curve, whichever way the signal moves.
